Assay results as given in PubChem BioAssay AID588335 (The Scripps Research Institute Molecular Screening Center, 2011).
Screen size: about 360,000 compounds; about 4,500 (1.2%) were called active. The sample holds actives, similar compounds and a random draw of the others, so the mix is not that of the screen. Values without a mark were called inactive. Cut-off read from the data, not from the text of the source: active = inhibition above about 30%; inactive = the rest.

Experiment: GDH-TPI coupling enzyme inhibitors, primary screen, artefact control for M. tuberculosis FBA inhibitor project, biochemical, absorbance, full deck (AID 588335);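 note: 0% = DMSO wells and 100% = wells lacking the enzyme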
Settings: GDH-TPI coupled enzyme counterscreen, NADH absorbance; at 4.8 µM; stronger effect = higher value

SMILES | inhibition
CCCCn1c(N)c(N(CCOC)C(=O)c2sc3ccccc3c2Cl)c(=O)[nH]c1=O | 0%
C/C(=N\NC(=S)Nc1ccc(C)cc1)c1cc2ccccc2o1 | 77.5% (active)
C[C@@H]1CN([C@H](C)CO)C(=O)c2cc(Br)cnc2O[C@@H]1CN(C)Cc1cncnc1 | 13.4%
CC(=O)c1ccc(Nc2nc(C(N)c3ccccc3Cl)cs2)cc1 (stereo not drawn) | 29.2%
Cc1ccc(C(=O)N/N=C\c2cc(Br)c(Br)o2)cn1 | 9.96%
CC(C)n1c(SCC(=O)Nc2ccccc2N2CCCCC2)nc2c1c(=O)n(C)c(=O)n2C | 2.5%
CCNC(=O)c1ccc(OCC(=O)Nc2ccc(F)cc2)c(OC)c1 | 0.63%
CCCCn1c(N)c(N(CCC(C)C)C(=O)COC(=O)c2ccc(CC)cc2)c(=O)[nH]c1=O | 9.06%
O=C(O)c1ccc(NN=CC2=C(N3CCOCC3)/C(=C/c3ccccc3)CC2)cc1 | 22.9%
COc1ccc(C(=O)Oc2ccc(-c3nnco3)cc2)cc1S(=O)(=O)N1CCOCC1 | 7.83%
CC(=O)Nc1ccc(S(=O)(=O)NCC(=O)OCC(=O)c2ccc[nH]2)cc1 | 4.57%
Cn1cnnc1Sc1ccc(S(C)(=O)=O)cc1[N+](=O)[O-] | 13%
Cc1ccc(/C=N/NC(=S)NC2CCCCC2)o1 | 32.4% (active)
CCOC(=O)c1cc2cc3ccccc3cc2oc1=O | 38.1% (active)
CC(C)Nc1ccc(-n2nc3ccccc3[n+]2[O-])cc1 | 21.6%
COc1ccc(C(=O)CCC(=O)Nc2cccnc2)c(OC)c1 | -6.9%
Cc1ccccc1OCCOc1ccc([N+](=O)[O-])cc1/C=N/n1cnnc1 | 3.11%
O=C(/C=C/c1ccco1)NC(=S)N1CCCCC1 | 10.6%
CC(=O)c1ccc(Nc2nc(C(N)c3ccccc3)cs2)cc1 (stereo not drawn) | 32% (active)
O=C1N/C(=N\N=C\c2ccco2)SC1Cc1ccc(F)cc1 (stereo not drawn) | 34.3% (active)

SMILES | inhibition
C=CC(COCc1ccccc1)N(Cc1ccccc1)S(=O)(=O)c1ccccc1Br (stereo not drawn) | 9.24%
CC(Oc1ccc(F)cc1)C(=O)Nc1cc(S(=O)(=O)N2CCOCC2)ccc1N1CCN(C)CC1 (stereo not drawn) | -7.32%
Cc1cc(=O)oc(C)c1C(=O)NCc1ccc(F)cc1 | 16.2%
Cc1ccc(C(=O)Nc2ccn(C)n2)cc1 | -9.27%
CCCc1nc(N2CCN(C)CC2)c2sc(=S)n(-c3ccccc3)c2n1 | 11.9%
COc1ccc(/C=C/C(=O)NC(=S)N2CCCC(C(N)=O)C2)cc1 (stereo not drawn) | 48.8% (active)
Cn1c(CC(=O)NNC(=O)c2ccccc2F)nc2ccccc21 | -6.69%
Cc1ccc(C(=O)NNc2ncnc3ccccc23)cc1 | 43.8% (active)
Cc1cc(Cl)ccc1C(=O)C1CCCN(C(=O)c2ccc3c(c2)OCO3)C1 (stereo not drawn) | 4.42%
CCOC(=O)c1cc(C)nc(S(C)(=O)=O)c1C#N | -4.82%
Cc1cc(-c2ccccc2)nc(N2CCC(C(=O)NC34CC5CC(CC(C5)C3)C4)CC2)n1 | -1.41%
O=C1N=C(N2CCOCC2)CS1 | -6.56%
CCCC(=O)N1CCC(CCC(=O)NC2CC2)CC1 | -6.29%
Cc1nnsc1C(=O)N/N=C/c1cccc(C(F)(F)F)c1 | 5.54%
COC(=O)c1ccc(NC(=O)C23CC4CC(C2)CC(n2cnc(Cl)n2)(C4)C3)cc1 | 7.31%
O=S(=O)(NCc1ccccc1Cl)c1cnc[nH]1 | 5.02%
COc1ccc(C(=O)/C=C/c2ccc(-c3ccccc3)cc2)cc1CSCC(=O)O | 37.5% (active)
C/C(=N\NC(=S)NC1CCCCC1)c1ccc(C)o1 | 12.9%
Cc1cc2c(C)nc(N/N=C/c3ccccc3)nc2o1 | 28.5%
CCCSC1=C(C#N)C(c2ccccc2C)C(C(=O)OC)C(=O)N1 (stereo not drawn) | 3.67%

SMILES | inhibition
O=C(/C=C/c1ccc(Cl)c([N+](=O)[O-])c1)c1ccc(O)cc1 | 40.7% (active)
COc1ccc(CCNC(=O)COC(=O)Cc2cccc(F)c2)cc1 | -8.97%
CC(C)CN(C(=O)COC(=O)c1ccc2ccccc2c1)c1c(N)n(Cc2ccccc2)c(=O)[nH]c1=O | 2.15%
Cc1ccc(CNC(=O)CCNC(=O)Cn2ccc3ccccc3c2=O)cc1 | 7.19%
COCCCN(C(=S)Nc1c(C)cc(C)cc1C)C(C)c1ccncc1 (stereo not drawn) | -1.1%
Cc1ccc(C)c(S(=O)(=O)N(C)c2ccc(OC(=O)C3CCN(C(=O)c4ccc(F)cc4)CC3)cc2)c1 | -2.88%
CCCCN1C(=O)c2ccc(C(=O)Nc3ccc(S(=O)(=O)N(C)C)cc3)cc2C1=O | 2.95%
O=C(COc1cc(Cl)c(Cl)cc1Cl)NCCc1ccccn1 | 3.15%
CCOC(=O)c1c(NC(=S)SC)sc(C(=O)N2CCc3ccccc3C2)c1C | 1.83%
COc1ccc(-c2cc(=O)c3c(O)cc(O[C@@H]4O[C@H](CO[C@@H]5O[C@@H](C)[C@H](O)[C@@H](O)[C@H]5O)[C@@H](O)[C@H](O)[C@H]4O)cc3o2)cc1O | 37.8% (active)
CC(=O)Nc1ccc(S(=O)(=O)Nc2nc3n(n2)C(c2ccccc2)CC(=O)N3)cc1 (stereo not drawn) | 0.72%
CN(Cc1c(F)cccc1Cl)C(=O)COC(=O)Cn1cnc2ccccc2c1=O | 7.14%
O=C1Nc2ccc([N+](=O)[O-])cc2C1=Nc1cccc(CO)c1 | 15.1%
O=C1c2ccccc2-c2ccccc2NC1O (stereo not drawn) | -4.42%
CCOC(=O)c1ccc(COC(=O)c2cc(=O)[nH]c3ccccc23)o1 | 7.46%
Cc1[nH]n(C)c(=O)c1N=Nc1ccc(S(C)(=O)=O)cc1 | 33.3% (active)
COc1ccc(/C=N/Nc2ncnc3sc4c(c23)CCCC4)cc1O | 34.2% (active)
O=C(OCC(=O)N1CCCCCC1)c1cnc(Cl)c(Cl)c1 | -4.78%
